Assay outcomes (PubChem BioAssay)
Only some compounds are listed: those with a hit (about 3.4% of all), similar ones and a draw of the others.
TEAD-YAP inh – TEAD-YAP interaction inhibition; HEK-TIYL cells, TEAD-Gal4/YAP UAS-luciferase luminescence; inhibition, % at 9.12 µM; 640,000 compounds, 1.4% hits; AID 1259422; in the data active = inhibition above about 32%
MITF primary – human MITF inhibition, primary screen | O75030 | AlphaScreen MITF homodimerization, bead proximity signal | inhibition, % at 2.6 µM | 650,000 compounds, 0.91% hits | AID 1259374; in the data active = inhibition above about 50%
FBW7 activator – human FBW7 E3 ligase activation, primary screen; 650,000 compounds, 0.13% hits; AlphaScreen FBW7–phospho-cyclin E peptide binding, activator screen; Q969H0; AID 1259310; normalized activity (activation), % at 26.1 µM; in the data active = normalized activity above about 1.9%;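 note: purified mutant Fbw7 with reduced substrate affinity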
Target sequence (Q969H0 whole entry, looked up): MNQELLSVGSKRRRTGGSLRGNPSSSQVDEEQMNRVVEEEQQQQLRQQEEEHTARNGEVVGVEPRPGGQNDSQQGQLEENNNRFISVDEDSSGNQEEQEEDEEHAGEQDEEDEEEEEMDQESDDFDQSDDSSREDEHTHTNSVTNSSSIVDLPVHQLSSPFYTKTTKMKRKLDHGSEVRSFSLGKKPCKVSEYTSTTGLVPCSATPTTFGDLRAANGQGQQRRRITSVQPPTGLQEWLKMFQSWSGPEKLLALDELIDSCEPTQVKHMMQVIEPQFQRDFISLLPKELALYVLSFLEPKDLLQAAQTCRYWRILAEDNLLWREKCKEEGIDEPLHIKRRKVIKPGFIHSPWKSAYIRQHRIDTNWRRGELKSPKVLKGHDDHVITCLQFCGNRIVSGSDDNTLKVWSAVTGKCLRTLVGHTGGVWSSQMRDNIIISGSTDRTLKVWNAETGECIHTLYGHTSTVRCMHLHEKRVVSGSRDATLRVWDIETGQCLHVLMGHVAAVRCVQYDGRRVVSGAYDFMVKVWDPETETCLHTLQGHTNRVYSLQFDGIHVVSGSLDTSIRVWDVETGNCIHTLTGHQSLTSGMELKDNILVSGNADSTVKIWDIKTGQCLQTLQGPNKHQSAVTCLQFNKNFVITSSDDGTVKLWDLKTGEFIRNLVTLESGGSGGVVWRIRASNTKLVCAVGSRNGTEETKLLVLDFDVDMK
GPR151 ag – activators of human GPR151 | PathHunter beta-arrestin GPR151 cells, luminescence | activation, % at 11.2 µM | 650,000 compounds, 1% hits; in the data active = activation above about 4.9%
MITF confirm – human MITF inhibition, confirmation. 4,700 compounds, 16% hits. AlphaScreen MITF homodimerization, biotin/His-MITF beads. shares compounds with MITF primary. inhibition, % at 2.6 µM;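 active = inhibition above a cutoff derived from the DMSO control wells, cut at about 28% in these data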;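 note: inhibitors lower the bead chemiluminescence by keeping MITF from dimerizing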
AS interf DR – counter-screen: compounds optically interfering with AlphaScreen; shares compounds with MITF primary; AlphaScreen optical interference counterscreen, cell-free; IC50, µM; 480 compounds, 6% hits; AID 1259373; call rule not given here
AS interf ctr – optically interferes with AlphaScreen signal. shares compounds with MITF primary. LysRS AlphaScreen counterscreen, signal interference, triplicate. inhibition, % at 2.6 µM. 4,700 compounds, 7.6% hits;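 active = inhibition above a cutoff derived from the DMSO control wells, cut at about 30% in these data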
Large screens that a line does not name were inactive (follow-up assays come after a bar, where shown).

COc1cc2nc(Oc3ccccc3)nc(Nc3cc(OC)c(OC)c(OC)c3)c2cc1OC	TEAD-YAP inh 56.4
CC(=O)C1=C(O)C(=O)N(CCN2CCNCC2)C1c1ccc(F)cc1 (centres undefined)	MITF primary 101.4 | MITF confirm inactive | AS interf ctr inactive
CCOc1ccc(CN2CCN(Cc3cc(OC)ccc3OC)CC2)cc1	MITF primary 79 | MITF confirm inactive | AS interf ctr inactive
Cc1ncc(CO)c(/C=N/NC(=S)Nc2cccc(Cl)c2)c1O	none
O=C(NCC(=O)N1CCC(Cn2cnc3ccccc32)CC1)c1ccccc1	MITF primary 56 | MITF confirm inactive | AS interf ctr inactive
Cc1ccc2cc3c(nc2c1)OCC(=O)N(Cc1ccco1)C3	none
CCS(=O)(=O)N1CCN(Cc2ccc(OCc3ccccc3)c(OC)c2)CC1	MITF primary 51 | MITF confirm inactive | AS interf ctr inactive
O=C(CSC1=NC(=O)C(Cc2ccccc2)C(=O)N1)Nc1ccccc1 (centres undefined)	none
COc1ccccc1N(CC(N)=O)S(C)(=O)=O	none
C=CCc1cc(C)ccc1OCCCN1CCCC1	MITF primary 55 | MITF confirm inactive | AS interf ctr inactive
COc1cc(OC)c(OC)cc1CN1CCN(Cc2c[nH]c3ccccc23)CC1	MITF primary 55.3 | MITF confirm inactive | AS interf ctr inactive
COc1cc(C2C(C(=O)C(C)(C)C)=C(O)C(=O)N2Cc2ccccc2)ccc1O (centres undefined)	none
c1ccc(-c2ccccc2OCCN2CCOCC2)cc1	MITF primary 78 | MITF confirm inactive | AS interf ctr inactive
C[C@H](O)[C@H]1NC(=O)[C@H]2CN(C(=O)NCc3ccccc3)CCN2C1=O	MITF primary 75 | MITF confirm 71 | AS interf DR inactive | AS interf ctr inactive
COc1cc(C(=O)O)ccc1OCCC(C)C	none
CCN1CCCC1CNCC(O)COc1ccccc1 (centres undefined)	MITF primary 56 | MITF confirm inactive | AS interf ctr inactive
CCOC(=O)C1CCCN(Cc2ccc(Br)cc2)C1 (centres undefined)	MITF primary 57 | MITF confirm inactive | AS interf ctr inactive
COc1ccccc1NCC(=O)N/N=C/c1ccccc1O	none
C=CCNS(=O)(=O)c1ccc(F)c(C(=O)Nc2ccc(F)c(F)c2)c1	none
O=C(NCCc1ccc(O)cc1)c1cccc(-c2cccs2)c1	MITF primary 52 | MITF confirm 41 | AS interf DR inactive | AS interf ctr inactive
CN1CC[C@H](Oc2cc(-c3cn[nH]c3)ccc2NC(=O)OCc2ccccc2)C1	MITF primary 53 | MITF confirm 57 | AS interf DR inactive | AS interf ctr inactive
COc1cc(/C=N\NC(=O)CN2CCN(C)CC2)cc2c1OCO2	MITF primary 50.7 | MITF confirm inactive | AS interf ctr inactive
O=C(c1ccco1)N1CCN(Cc2ccccc2C(F)(F)F)CC1	MITF primary 66.0 | MITF confirm inactive | AS interf ctr inactive
C/C=C/c1ccc(OCCN(C)C)c(OC)c1	MITF primary 73 | MITF confirm inactive | AS interf ctr inactive
CCN(CC)c1nc(Cl)nc(N(C)C#N)n1	none
COc1ccccc1CN1CCN(C(=O)c2ccc(F)cc2)CC1	none
COc1ccccc1C(=O)NC(=S)Nc1ccccc1C(=O)O	none
Oc1c(Cl)cc(CN2CCCC2)c2cccnc12	TEAD-YAP inh 93, MITF primary 113
O=C(Cc1ccccc1)Nc1cnn(-c2cccc(C(=O)Nc3ccc(Cn4ccnc4)cc3)c2)c1	none
Cc1[nH]n(-c2ccccc2)c(=O)c1/C=N/NC(C)(C)C	none
COc1ccccc1CN1CCN(C(=O)c2ccccc2)CC1	MITF primary 60 | MITF confirm inactive | AS interf ctr inactive
C=CCc1cc(Cl)ccc1OCCCN1CCN(C)CC1	MITF primary 79 | MITF confirm inactive | AS interf ctr inactive
COc1ccc(CN2CCN(Cc3ccc(SC)cc3)CC2)cc1OC	TEAD-YAP inh 35, MITF primary 76 | MITF confirm inactive | AS interf ctr inactive
COc1ccccc1N1CCN(C2CCN(Cc3ccc([N+](=O)[O-])cc3)CC2)CC1	MITF primary 56.6 | MITF confirm inactive | AS interf ctr inactive
CN1CCN(c2ccc(-c3nc(NCc4cccc(C(F)(F)F)c4)c4ncn(C5CCCCC5)c4n3)cc2)CC1	none
CCCCC[C@H](O)/C=C/[C@H]1[C@H](O)CC(=O)[C@@H]1C/C=C\CCCC(=O)NCCCCCNC(=O)CCCCC1SC[C@@H]2NC(=O)N[C@H]12 (some centres undefined)	MITF primary 124 (no result: TEAD-YAP inh, FBW7 activator) | MITF confirm 124 | AS interf ctr 101
COc1ccc(NC2=CC(=O)CCC2)cc1	none
CCN1CCN(CCC(=O)Nc2ccc3c(c2)OCCO3)CC1	MITF primary 104 | MITF confirm inactive | AS interf ctr inactive
COc1cccc(CNC(=O)c2cc(-c3ccncc3)nc3ccccc23)c1	none
CCn1c(C)[n+](CCOC(C)=O)c2cc(Cl)c(Cl)cc21	none
COc1ccc(CN2CCN(Cc3ccco3)CC2)cc1OCc1ccccc1	MITF primary 60 | MITF confirm inactive | AS interf ctr inactive
CN(CCc1ccccn1)Cc1ccc(Cl)cc1	MITF primary 83 | MITF confirm inactive | AS interf ctr inactive
CCOC(=O)c1cnc2ccccc2c1Nc1ccc(C)c(C)c1	MITF primary 54 | MITF confirm inactive | AS interf ctr inactive
O=C(CN1CCCCC1)Nc1c2c(nc3ccccc13)CCC2	MITF primary 53.4 | MITF confirm inactive | AS interf ctr inactive
O=C(NC1CCCCC1)N1CCN2C(=O)[C@@H]3CSCN3C(=O)[C@H]2C1	MITF primary 76.2 | MITF confirm 60.3 | AS interf DR inactive | AS interf ctr inactive
CCOc1cc(C=O)ccc1OCC(=O)OC	none
O=C(O)Cn1nc(C(F)(F)F)c2c1CCCC2	none
CCn1c2ccccc2c2cc(CN(C)CCc3ccccn3)ccc21	MITF primary 74 | MITF confirm inactive | AS interf ctr inactive
C=CCc1cc(C)ccc1OCCOCCN1CCN(C)CC1	MITF primary 60 | MITF confirm inactive | AS interf ctr inactive
Cc1cc(C(C)(C)C)ccc1OCCN1CCN(C)CC1	MITF primary 87 | MITF confirm inactive | AS interf ctr inactive
COc1cc(Nc2cccc(C(N)=O)c2)cc(OC)c1OC	MITF primary 73 | MITF confirm inactive | AS interf ctr inactive
